Bioassay records (PubChem)
The list is not random: actives were taken first. Their share in the collection is about 11%.
HCV inhibitor: qHTS Assay for Inhibitors of Hepatitis C Virus (HCV); Huh7.5.1 HCVcc-Cre infection, luciferase reporter, 44 h; 3.4% of 340,000 active; Potency, µM (series often up to 41.8 µM), for the others: at the highest dose activity change, negative = inhibition, most hits filed as inhibitors
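Reporter virus HCVcc-Cre (~0.5 moi) infects cells exposed to compound; seeding density 1,000 cells/well with 4 h settling beforehand. Luminescence, 15 sec read, taken 44 h post-infection following a 15 min RT substrate incubation.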
AMA1-RON2 inh: qHTS for Inhibitors of AMA1-RON; Towards Development of Antimalarial Drug Lead: Primary Screen | Potency, µM (series often up to 58.2 µM), without a hit: top-dose activity change, negative = inhibition, usual class: inhibitors | AlphaScreen AMA1-biotinylated RON2 peptide binding | 0.2% of 360,000 active | Plasmodium falciparum AMA1 (3D7) - RON2 peptide interaction | AID 720542, 2013;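 further: 0% = vehicle wells and -100% = peptide control; nearly all actives have a fitted effect of over 45% in size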
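AMA1 (3D7) with his tag at 25 nM final met compounds first, then biotinylated RON2 peptide at 25 nM; detection used donor plus acceptor beads, 10 µg/mL apiece, read by AlphaScreen after 30 min at room temperature.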
Pf growth 96h: Primary qHTS for delayed death inhibitors of the malarial parasite plastid, 96 hour incubation. P. falciparum luciferase reporter growth, 96 h. AID 504834, 2011. Potency, µM (highest dose often 28.7 µM), for inactives: top-dose activity change, negative = inhibition, actives largely listed as inhibitors. 6.9% of 320,000 active
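P. falciparum expressing integrated firefly luciferase grown in erythrocytes (2% hematocrit, 0.05% parasitemia final) with compounds for 96 hours at 37 C, 5% CO2. Growth inhibition read as loss of luminescence after adding luciferase detection reagent.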
Pf growth 48h: Primary qHTS for delayed death inhibitors of the malarial parasite plastid, 48 hour incubation; 5.9% of 310,000 active; P. falciparum luciferase growth in erythrocytes, 48 h; Potency, µM (highest dose often 28.7 µM), for inactives: top-dose activity change, negative = inhibition, actives largely listed as inhibitors; AID 504832, 2011
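In quantitative HTS format, infected erythrocytes bearing luciferase-reporter parasites were treated for a single generation at 37 C. Luminescence after adding detection reagent served as the growth measure.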
AmpC inh no detg: qHTS Inhibitors of AmpC Beta-Lactamase (assay without detergent) | P00811 | 0.52% of 330,000 active | AmpC nitrocefin hydrolysis, absorbance 480 nm, 0.0001% Triton | Potency, µM (highest dose often 57.1 µM), for inactives: top-dose activity change, negative = inhibition, actives largely listed as inhibitors | AID 485341, 2010;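 further: plate controls were no compound for no effect and no enzyme for full effect; nearly all actives have a fitted effect of over 20% in size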
Target sequence (P00811 whole entry, looked up): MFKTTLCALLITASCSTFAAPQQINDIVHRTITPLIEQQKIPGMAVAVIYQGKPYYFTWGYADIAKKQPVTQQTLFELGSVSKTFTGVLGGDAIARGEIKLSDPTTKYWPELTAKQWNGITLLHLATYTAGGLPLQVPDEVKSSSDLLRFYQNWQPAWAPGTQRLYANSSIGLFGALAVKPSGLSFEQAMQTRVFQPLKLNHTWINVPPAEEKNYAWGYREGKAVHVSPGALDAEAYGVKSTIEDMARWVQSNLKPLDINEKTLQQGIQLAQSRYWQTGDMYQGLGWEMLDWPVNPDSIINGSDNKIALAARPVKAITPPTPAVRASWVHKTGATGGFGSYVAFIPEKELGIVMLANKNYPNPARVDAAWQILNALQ
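AmpC (5.3 nM in the dispensed reagent) in 20 mM phosphate pH 7.0 with 0.01% (detergent screen) or 0.0001% Triton X-100 was preincubated with compounds for 15 min at room temperature. Nitrocefin was then added from an 800 uM solution, and hydrolysis was followed at 480 nm.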
AmpC detergent: qHTS Inhibitors of AmpC Beta-Lactamase (assay with detergent). 0.041% of 370,000 active. Potency, µM (top dose mostly 114 µM), for the others: at the top dose activity change, negative = inhibition, hits mostly inhibitors. AmpC hydrolysis of nitrocefin, absorbance 480 nm, 0.01% Triton;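 further: 0% = no-compound wells and -100% = no-enzyme wells; nearly all actives have a fitted effect of over 25% in size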
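AmpC (5.3 nM in the dispensed reagent) in 20 mM phosphate pH 7.0 with 0.01% (detergent screen) or 0.0001% Triton X-100 was preincubated with compounds for 15 min at room temperature. Nitrocefin was then added from an 800 uM solution, and hydrolysis was followed at 480 nm.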
Starred values were filed as active, the others as inactive; ? = inconclusive; . = no result shown. The call rests on the fitted dose curve; in most records, active means well fitted curve in the direction sought with a large enough effect; inconclusive means small, poorly fitted or top-dose-only effect, or another doubt; inactive means no such curve, though single readings can be large; an effect the other way counts as inactive or inconclusive. Unless noted, on the % scale 0 is the no-effect control and ±100 the full control effect; potency means the concentration at half of the fitted maximal effect.

SMILES	HCV inhibitor	AMA1-RON2 inh	Pf growth 96h	Pf growth 48h	AmpC inh no detg	AmpC detergent
COc1ccc(-c2csc3ncnc(N4CCN(Cc5ccccc5)CC4)c23)cc1	3%	-13%	6.6µM*	?	-7%	-12%
Cc1nc2sccn2c(=O)c1S(=O)(=O)N1CCN(c2ccc(F)cc2)CC1	-6%	2%	?	7%	1%	?
CN(CC(=O)N1CCN(c2ccccn2)CC1)S(=O)(=O)c1cccc2nsnc12	16%	25%	9.3µM*	-29%	16%	-14%
Cc1cccc(C)c1NC(=O)CN(C)CC(=O)c1c(N)n(Cc2ccccc2)c(=O)n(C)c1=O	?	13%	-12%	12µM*	6%	-8%
O=C(NC(=O)c1ccccc1O)c1ccc(C(F)(F)F)cc1	?	-4%	2.3µM*	?	-44%	3%
COc1ccc(CNc2ncnc3c2nc2n3CCCC2)cc1	.	.	.	.	.	-4%
CC(=O)NCCc1ccc(S(=O)(=O)N2CCN(c3nc(-c4ccccc4)c(C)s3)CC2)cc1	-23%	-3%	4.1µM*	3.7µM*	118%	-1%
Cc1cc(/C=N/NC(=O)c2ccc(CN3CCOCC3)cc2)c(C)n1-c1ccccc1	?	12%	-20%	-20%	8%	-1%
CC(=O)Nc1ccc(S(=O)(=O)N2CCN(Cc3cccnc3)CC2)cc1	-11%	-29%	.	8%	0%	?
CCn1c(=O)c2cc(C(=O)N(CCN(C)C)Cc3ccccc3)sc2c2ccccc21	.	.	.	.	.	-15%
CCSc1nnc(NC(=O)CSc2nc3c(c(=O)n2CC)SC(C)C3)s1 (configuration not stated)	?	3%	30%	?	-16%	?
CCc1nnc(NS(=O)(=O)c2ccc(N/C=C\C(=O)c3cccc4ccccc34)cc2)s1	9%	-7%	9.3µM*	-29%	-44%	-14%
CCCCNC(=O)CC1Nc2cc(C)c(C)cc2NC1=O (configuration not stated)	.	.	.	.	.	15%
CCc1sc(C(=O)NCc2ccco2)cc1Br	13%	-2%	10µM*	1%	-27%	7%
COc1ccc(O)c(/C=N/NS(=O)(=O)c2ccc(C)cc2)c1	14%	2%	?	-1%	-18%	-2%
COc1ccc(NC(=O)Cn2c(=O)n(Cc3ccco3)c(=O)c3oc4ccccc4c32)cc1Cl	.	.	.	.	.	5%
O=C(CCCc1nc2ccccc2s1)Nc1nccs1	-7%	-10%	?	-26%	-22%	-14%
Cc1ccc(S(=O)(=O)N2CCN(C(=O)C3CC3C)CC2)c(C)c1 (configuration not stated)	14%	3%	10%	?	-19%	?
COC(=O)c1sc(N2C(=O)c3oc4cc(C)c(C)cc4c(=O)c3C2c2ccccc2F)nc1C (configuration not stated)	.	.	.	.	.	1%
COCCN(CCOC)S(=O)(=O)c1ccc(NC(=O)c2cnccn2)cc1	11%	19%	9%	8.3µM*	30%	-3%
CCCc1cc(O)c2c(C)cc(=O)oc2c1	-8%	0%	12µM*	?	-27%	?
CCN(CC)c1ccc(NC(=O)C2CCN(S(=O)(=O)c3cnc[nH]3)CC2)c(C)c1	.	.	.	.	.	-2%
COc1ccccc1NC(=O)C(C)NS(=O)(=O)c1ccc(F)cc1 (configuration not stated)	1%	2%	.	-24%	-1%	-2%
CC(=O)c1cccc(NC(=O)C2CCN(S(=O)(=O)c3ccc4c(c3)CCCN4C(C)=O)CC2)c1	.	.	.	.	.	1%
CCN(CC)C(=O)CSc1nc2ccccc2c(=O)n1Cc1ccco1	.	.	.	.	.	-5%
SMILES	HCV inhibitor	AMA1-RON2 inh	Pf growth 96h	Pf growth 48h	AmpC inh no detg	AmpC detergent
COCCn1c(-c2cccs2)nc2c(c(=O)c3ccccc3n2C)c1=O	.	.	?	?	-12%	4%
C#CC[N+](C)(C)CCCCCCCCCC	?	5%	?	0.93µM*	14%	-5%
Cc1ccc(-n2c(=O)c3c(c4cc(C)ccc4n3C)n(CC(=O)NCCC3=CCCCC3)c2=O)cc1	.	.	.	.	.	23%
Cc1cccc(C)c1Nc1c(-c2ccsc2)nc2cccc(C)n12	.	.	.	.	.	22%
COc1ccccc1-c1cc(C(=O)N2CCN(S(=O)(=O)c3ccc(C)cc3)CC2)[nH]n1	?	18%	15µM*	0.47µM*	-17%	-4%
Cc1cc(Br)c(NC(=O)c2c(-c3c(Cl)cccc3Cl)noc2C)c(Br)c1	-19%	-8%	5.9µM*	10µM*	-19%	-7%
COc1c(F)c(F)c(C(=O)Nc2ccccc2N2CCN(C(C)=O)CC2)c(F)c1F	-12%	4%	94%	?	.	1%
CN(CC(=O)NC1CC1)S(=O)(=O)c1ccc(Br)cc1	.	-14%	6%	8.3µM*	-1%	-2%
C=C1CCN([C@H](C(=O)NCc2ccccc2)C(C)C)S(=O)(=O)c2ccccc21	?	0%	12µM*	?	1%	-5%
Cc1ccc2c(N)c(C(=O)N(c3ccccc3)c3ccccc3)sc2n1	?	-5%	?	9.3µM*	-22%	2%
Cc1onc(-c2c(Cl)cccc2Cl)c1C(=O)NC1CCCCC1	13µM*	7%	1%	-26%	-15%	5%
